The source of these data is PubChem BioAssay.

Unmarked numbers belong to inactive results. For some of these results: Potency and affinity values are given separately. Active and inactive are the calls of the source. Unless noted, no rule for the calls is given here.

Test [1] can be described thus: antimalarial activity against Dd2 strain (AID 2302;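 active = growth inhibition above 50% at the single 2 µM test dose, taken to imply half-maximal potency below 2 µM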;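 also: 0% = DMSO untreated growth and 100% = chloroquine plus artemisinin killed control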). Particulars: P. falciparum Dd2 in RBCs, LDH growth readout, 72 h; at 2 µM; stronger effect = higher value.
Test [2] can be described thus: human hepatoma cell viability loss – ATP luminescence, cytotoxicity control for P. falciparum antimalarial project, primary screen (AID 2303;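 active = inhibition above 50%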;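 also: 0% = DMSO wells and 100% = digitonin-killed cells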). Particulars: HepG2 viability, 24-48 h, at 10 µM, stronger effect = higher value.
Test [3] deals with L-lactate dehydrogenase (Plasmodium falciparum (isolate CDC / Honduras)) (UniProt Q27743). Description: PfLDH activity inhibition – cell lysate, 3D7 strain, counter-screen for P. falciparum growth inhibition project (AID 2304).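 Also: 0% = vehicle and 100% = reference inhibitor.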 Conditions: P. falciparum 3D7 crude extract, LDH APAD/NBT absorbance; at 2 µM; stronger effect = higher value.
Sequence of L-lactate dehydrogenase (Plasmodium falciparum (isolate CDC / Honduras)) (Q27743 whole entry, looked up): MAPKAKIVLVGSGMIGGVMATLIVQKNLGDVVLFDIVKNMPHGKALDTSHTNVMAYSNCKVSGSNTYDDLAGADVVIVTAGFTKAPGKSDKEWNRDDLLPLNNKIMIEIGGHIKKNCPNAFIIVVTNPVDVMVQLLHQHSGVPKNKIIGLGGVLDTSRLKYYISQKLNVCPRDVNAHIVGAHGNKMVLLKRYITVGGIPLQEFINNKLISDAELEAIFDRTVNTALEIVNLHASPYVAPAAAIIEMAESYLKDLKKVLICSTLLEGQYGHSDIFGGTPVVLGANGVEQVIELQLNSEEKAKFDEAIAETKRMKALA
Test [4] in a line: inhibition of 3D7 malaria parasite growth – strain 3D7 (AID 2306).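 Also: 0% = DMSO wells and 100% = chloroquine plus artemisinin control wells.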 Particulars: P. falciparum 3D7 erythrocytic growth, LDH absorbance, 72 h; at 2 µM; stronger effect = higher value.
Test [5] addresses Calcium-dependent protein kinase 1 (Plasmodium falciparum (isolate 3D7)) (UniProt P62344). Description: PfCDPK1 kinase inhibitors, biochemical, TCAMS library (AID 1159585; cut-off not given, nearly all actives have IC50 up to about 0.98 µM;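 also: inhibitors leave more ATP so luminescence rises with inhibition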). Particulars: recombinant PfCDPK1, Kinase-Glo ATP depletion luminescence.
For test [6], the target named is Plasmodium falciparum protein kinase 6 (PK6, PF3D7_1337100) (UniProt Q8IDW1). Description: PfPK6 kinase inhibitors, biochemical, TCAMS library (AID 1159586). Conditions: recombinant PfPK6, Kinase-Glo ATP depletion luminescence.
Sequence of Plasmodium falciparum protein kinase 6 (PK6, PF3D7_1337100) (Q8IDW1 1-305): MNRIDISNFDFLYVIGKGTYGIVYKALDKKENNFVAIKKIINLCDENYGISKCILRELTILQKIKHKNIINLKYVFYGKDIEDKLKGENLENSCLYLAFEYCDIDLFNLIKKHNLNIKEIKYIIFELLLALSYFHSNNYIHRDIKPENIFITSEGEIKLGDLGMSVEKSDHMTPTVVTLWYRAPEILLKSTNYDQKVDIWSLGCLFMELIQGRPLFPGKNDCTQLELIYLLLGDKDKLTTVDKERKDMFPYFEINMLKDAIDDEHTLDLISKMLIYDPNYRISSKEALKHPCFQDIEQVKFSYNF
In test [7] the target is Protein kinase 7 (PK7), Plasmodium falciparum 3D7 (PF3D7_0213400) (UniProt Q7YTF7). Briefly: inhibition of Plasmodium PK7 catalytic activity – biochemical, TCAMS antimalarial set, Kinase-Glo luminescence (AID 1159587). Conditions: recombinant PfPK7, Kinase-Glo ATP depletion luminescence.
Sequence of Protein kinase 7 (PK7), Plasmodium falciparum 3D7 (PF3D7_0213400) (Q7YTF7 1-343): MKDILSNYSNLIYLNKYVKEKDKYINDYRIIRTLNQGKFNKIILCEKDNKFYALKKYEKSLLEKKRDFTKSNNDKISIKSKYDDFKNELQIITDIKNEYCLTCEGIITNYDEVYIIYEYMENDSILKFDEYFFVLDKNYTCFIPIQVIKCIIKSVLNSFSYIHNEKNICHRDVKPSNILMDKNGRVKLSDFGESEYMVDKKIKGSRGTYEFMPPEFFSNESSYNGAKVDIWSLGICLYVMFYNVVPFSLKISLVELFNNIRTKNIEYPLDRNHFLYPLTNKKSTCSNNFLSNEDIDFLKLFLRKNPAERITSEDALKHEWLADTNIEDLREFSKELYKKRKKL
For test [8], the target named is Calcium-dependent protein kinase 4 (Plasmodium falciparum (isolate 3D7)) (UniProt Q8IBS5). Description: PfCDPK4 kinase inhibitors, biochemical, TCAMS library (AID 1159588; cut-off not given, nearly all actives have IC50 up to about 0.91 µM). Conditions: recombinant PfCDPK4, Kinase-Glo ATP depletion luminescence.
Sequence of Calcium-dependent protein kinase 4 (Plasmodium falciparum (isolate 3D7)) (Q8IBS5 whole entry, looked up): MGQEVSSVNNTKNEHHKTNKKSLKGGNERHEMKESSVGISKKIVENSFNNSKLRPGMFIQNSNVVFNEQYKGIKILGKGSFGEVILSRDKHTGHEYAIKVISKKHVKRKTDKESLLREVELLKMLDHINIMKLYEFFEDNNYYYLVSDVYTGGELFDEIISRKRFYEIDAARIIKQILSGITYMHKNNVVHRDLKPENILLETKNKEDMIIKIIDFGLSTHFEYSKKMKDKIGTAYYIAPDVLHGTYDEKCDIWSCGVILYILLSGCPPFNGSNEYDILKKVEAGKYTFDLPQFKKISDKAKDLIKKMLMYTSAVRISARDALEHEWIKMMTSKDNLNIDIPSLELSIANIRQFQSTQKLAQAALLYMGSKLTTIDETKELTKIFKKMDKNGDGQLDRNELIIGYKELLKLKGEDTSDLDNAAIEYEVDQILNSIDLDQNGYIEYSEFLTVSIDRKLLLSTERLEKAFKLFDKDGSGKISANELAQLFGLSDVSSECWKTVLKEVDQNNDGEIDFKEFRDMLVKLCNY

Sequence of Calcium-dependent protein kinase 1 (Plasmodium falciparum (isolate 3D7)) (P62344 whole entry, looked up): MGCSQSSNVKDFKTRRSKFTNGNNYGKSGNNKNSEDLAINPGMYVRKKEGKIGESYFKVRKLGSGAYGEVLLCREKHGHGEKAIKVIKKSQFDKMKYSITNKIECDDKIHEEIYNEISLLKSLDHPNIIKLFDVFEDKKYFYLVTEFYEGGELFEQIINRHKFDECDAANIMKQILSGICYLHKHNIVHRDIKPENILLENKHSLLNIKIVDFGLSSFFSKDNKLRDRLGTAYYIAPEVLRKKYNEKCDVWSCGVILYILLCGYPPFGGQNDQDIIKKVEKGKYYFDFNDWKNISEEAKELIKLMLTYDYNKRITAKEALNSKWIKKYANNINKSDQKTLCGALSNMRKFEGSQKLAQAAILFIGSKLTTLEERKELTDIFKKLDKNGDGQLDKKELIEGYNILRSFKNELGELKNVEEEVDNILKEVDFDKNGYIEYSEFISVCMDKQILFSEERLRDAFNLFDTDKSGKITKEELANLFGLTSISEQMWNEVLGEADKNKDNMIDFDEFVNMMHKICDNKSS

On to `O=C(NC1CCN(Cc2ccc(Cl)cc2)CC1)c1cn(-c2ccccc2)nc1-c1cccnc1`, for which the growth inhibition in test [1] is 9%; in test [4] it was 93% (active). Also, the inhibition was 13% in test [2] and -2% in test [3]. The result in test [5], in test [6], in test [7] and in test [8] was inactive.
For the compound `O=C(/C=C/c1ccc(Cl)c(Cl)c1)NCCCCCN1CCCN(C(=S)Nc2cccc(Cl)c2)CC1`, the growth inhibition in test [1] is 7%; in test [4], 93% (active). Also, the inhibition is 19% in test [2] and 0% in test [3]. Besides, the result in test [5], in test [6], in test [7] and in test [8] was inactive.
For `CCNc1cc(C(=O)N[C@@H](Cc2ccccc2)[C@H](O)CNC(CC)c2cccc(Cl)c2)cc(N2CCCC2=O)c1` (stereo not given in full), the figures for the growth inhibition in test [1] and in test [4] were 99% (active) and 97% (active), respectively. Besides, the figures for the inhibition in test [2] and in test [3] were 12% and -1%, respectively. In addition, the result in test [5], in test [6], in test [7] and in test [8] was inactive.
As for `COc1cc(NCC(C)CNCc2cn(Cc3ccccc3)c3ccccc23)nc2ccccc12` (stereo not given), the growth inhibition in test [1] was 55% (active); in test [4], 90% (active). In addition, the values for the inhibition in test [2] and in test [3] were 21% and -6%, respectively. Further, the result in test [5], in test [6], in test [7] and in test [8] was inactive.
With `Fc1ccc(Nc2ccnc3cc(I)ccc23)c(Cl)c1`, the growth inhibition is 24% in test [1] and 95% (active) in test [4]. Moreover, the inhibition in test [2] is 35%; in test [3] it was 1%. In addition, the result in test [5], in test [6], in test [7] and in test [8] was inactive.
Consider `O=C(/C=C/c1ccc(Cl)c(Cl)c1)NCCCCCN1CCCN(C(=O)Nc2ccc(Cl)c(Cl)c2)CC1`, for which the figures for the growth inhibition in test [1] and in test [4] were 2% and 100% (active), respectively. The values for the inhibition in test [2] and in test [3] were 55% (active) and 2%, respectively. For the same compound, the outcome in test [5], in test [6], in test [7] and in test [8] was inactive.
As for `Fc1ccc(C=NNc2ccnc3ccc(C(F)(F)F)cc23)cc1`, the figures for the growth inhibition in test [1] and in test [4] were 6% and 90% (active), respectively. Besides, the results for the inhibition in test [2] and in test [3] were 22% and 4%, respectively. Besides, the outcome in test [5], in test [6], in test [7] and in test [8] was inactive.
In the case of `O=C(NC1CCN(Cc2ccccc2)CC1)c1ccc2c(=O)n(Cc3ccc(Cl)cc3)c(=S)[nH]c2c1`, the growth inhibition in test [1] was 100% (active); in test [4] it was 101% (active). The figures for the inhibition in test [2] and in test [3] were 16% and 5%, respectively. Also, the outcome in test [5], in test [6], in test [7] and in test [8] was inactive.
Take `CCNc1cc(C(=O)N[C@@H](Cc2ccccc2)[C@H](O)CNCC(C)C)cc(N2CCCC2=O)c1`: the figures for the growth inhibition in test [1] and in test [4] were 97% (active) and 98% (active), respectively. Also, the inhibition in test [2] is 16%; in test [3], 3%. Further, the outcome in test [5], in test [6], in test [7] and in test [8] was inactive.
With `CCc1sc(N2CCC(C)CC2)nc1C(=O)Nc1ccc(F)cc1C(F)(F)F`, the growth inhibition in test [1] is 65% (active); in test [4] it was 94% (active). Moreover, the figures for the inhibition in test [2] and in test [3] were 1% and 2%, respectively. For the same compound, the result in test [5], in test [6], in test [7] and in test [8] was inactive.
With `NC(=O)c1ccc(NC(=O)CN(Cc2ccc(Cl)cc2)S(=O)(=O)c2ccccc2)cc1`, the growth inhibition in test [1] was 75% (active); in test [4], 90% (active). The inhibition is 2% in test [2] and 6% in test [3]. In addition, the result in test [5], in test [6], in test [7] and in test [8] was inactive.
As to `CCOc1ccc(-c2nc(NC(=O)COc3ccc(OC)cc3)sc2C)cc1`, the growth inhibition in test [1] was 87% (active); in test [4], 99% (active). The inhibition was 0% in test [2] and -9% in test [3]. Moreover, the result in test [5], in test [6], in test [7] and in test [8] was inactive.
For `CN1CCC(NCc2ccc(-c3cnc(NCc4ccccc4)nc3)cc2)CC1`, the growth inhibition in test [1] is 64% (active); in test [4], 91% (active). Also, the inhibition in test [2] is 23%; in test [3], 4%. For the same compound, the result in test [5], in test [6], in test [7] and in test [8] was inactive.
In the case of `O=C(/C=C/c1ccc(Cl)c(Cl)c1)NCCCCCN1CCC(NC(=O)NCCc2ccccc2)CC1`, the growth inhibition was 7% in test [1] and 100% (active) in test [4]. Further, the inhibition was 23% in test [2] and 2% in test [3]. Also, the result in test [5], in test [6], in test [7] and in test [8] was inactive.
Consider `CCc1cccc2c(C#N)cn(CC(=O)NCCc3ccccc3)c12`, for which the growth inhibition in test [1] was 64% (active); in test [4] it was 95% (active). Moreover, the inhibition in test [2] was 1%; in test [3], 2%. In addition, the outcome in test [5], in test [6], in test [7] and in test [8] was inactive.
With `N#Cc1ccc(CN2CCCN(Cc3cccc(NC(=O)c4ccc(-c5ccccc5)cc4)c3)CC2)cc1`, the values for the growth inhibition in test [1] and in test [4] were 12% and 88% (active), respectively. For the same compound, the figures for the inhibition in test [2] and in test [3] were 33% and 0%, respectively. Further, the result in test [5], in test [6], in test [7] and in test [8] was inactive.
As to `CCCCc1cc(NC2CCN(C)CC2)nc(Nc2ccccc2)n1`, the growth inhibition in test [1] is 29%; in test [4], 103% (active). Also, the inhibition in test [2] is 7%; in test [3] it was -2%. For the same compound, the result in test [5], in test [6], in test [7] and in test [8] was inactive.
Turning to `Nc1nc(N)c2c(ccc3c2ccn3Cc2cc3c(cc2Cl)OCO3)n1`, the values for the growth inhibition in test [1] and in test [4] were 94% (active) and 95% (active), respectively. For the same compound, the inhibition in test [2] is 58% (active); in test [3], -5%. In addition, the result in test [5], in test [6], in test [7] and in test [8] was inactive.
For the compound `Cc1cc(N)nc2ccc(-c3cccc(CN)c3)cc12`, the growth inhibition in test [1] is 59% (active); in test [4], 101% (active). Moreover, the inhibition was 2% in test [2] and -8% in test [3]. Moreover, the outcome in test [5], in test [6], in test [7] and in test [8] was inactive.
In the case of `O=C(/C=C/c1ccc(Cl)cc1)NCCCCCN1CCC(C(=O)Nc2ccc(Cl)c(Cl)c2)CC1`, the values for the growth inhibition in test [1] and in test [4] were -4% and 100% (active), respectively. The inhibition in test [2] was 47%; in test [3] it was -3%. Moreover, the result in test [5], in test [6], in test [7] and in test [8] was inactive.
